The values that follow come from PubChem BioAssay (Tox21).

Assay [1] can be described thus: Human pregnane X receptor (PXR) small molecule agonists, qHTS cell viability counter screen (AID 1346977). Note: nearly all actives have a fitted effect of over 50% in size. Note: potency is the fitted concentration of half-maximal effect. The gist of the method:
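After a 5hr pre-incubation, PXR-Luc HepG2 cells received compounds plus positive control in DMSO and were kept 24hr at 37C. Cell viability was quantified by fluorescence from CellTiter-Fluor added for the final hour.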

Assay [2] is described as follows: Caspase-3/7 induction in HepG2 cells by small molecules, qHTS assay (AID 1346978). Note: nearly all actives have a fitted effect of over 15% in size. The gist of the method: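 Caspase-3/7 induction was measured by Caspase-Glo 3/7 luminescence (30 min, room temperature) after a 17 hr compound exposure of wild-type HepG2 cells seeded at 2,000 per well and pre-incubated 5 hr.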
Assay [3] can be described thus: Caspase-3/7 induction in CHO-K1 cells by small molecules, qHTS cell viability counter screen (AID 1346979). Note: nearly all actives have a fitted effect of over 35% in size. Note: potency is the fitted concentration of half-maximal effect. Summed up: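 Multiplexed with Caspase-Glo 3/7 in CHO-K1 cells, this counter screen added CellTiter-Fluor after 16hr of compound exposure and recorded fluorescence 1hr later.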
Assay [4] is described as follows: Caspase-3/7 induction in CHO-K1 cells by small molecules, qHTS assay (AID 1346980). Note: nearly all actives have a fitted effect of over 15% in size. The gist of the method:
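Luminescent Caspase-Glo 3/7 read (30min, room temperature) quantified apoptosis induction. Cells were wild-type CHO-K1, treated with compound for 17hr at 37 C and 5% CO2.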
On the technique in general: In qHTS, concentration-response curves come from the screen itself.

A short description of assay [5]: Caspase-3/7 induction in HepG2 cells by small molecules, qHTS cell viability counter screen (AID 1346981). For activity change, negative = cytotoxicity: series mostly up to about 92 µM. Note: nearly all actives have a fitted effect of over 30% in size. Note: potency is the fitted concentration of half-maximal effect. The gist of the method:
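Treatment of HepG2 cells with DMSO-delivered compounds ran 16 hr at 37 C following a 5-hr pre-incubation of 2,000 cells/well. CellTiter-Fluor fluorescence, read after 1 hr, served as the viability measure in a qHTS format.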

Assay [6] has as its target Nuclear receptor subfamily 1 group I member 2 (Rattus norvegicus) (UniProt Q9R1A7). In words: Rat pregnane X receptor (rPXR) activation by small molecules, qHTS assay (AID 1346983). Note: nearly all actives have a fitted effect of over 20% in size. Particulars: rPXR luciferase reporter cells, One-Glo luminescence, 24 h; max activation: active compounds read high. The gist of the method:
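Luminescent readout (One-Glo luciferase, 30 min room temperature) followed 24 hr compound treatment at 37 C of rPXR cells plated 2,000 per well and preincubated 5hr; qHTS format with compounds delivered in DMSO.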

The target of assay [7] is Cytochrome P450 2D6 (Homo sapiens) (UniProt P10635). The experiment in a line: Cytochrome P450 Family 2 Subfamily D Member 6 (CYP2D6) small molecule antagonists: luciferase reporter qHTS assay (AID 1671196). Note: nearly all actives have a fitted effect of over 50% in size. Note: potency is the fitted concentration of half-maximal effect. Summed up: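 Chemicals tested for interference with CYP2D6 activity; proluciferin substrate, NADPH regeneration, 1 h at room temperature, luminescent detection.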
Cytochrome P450 2D6 (Homo sapiens), sequence (P10635 whole entry, looked up): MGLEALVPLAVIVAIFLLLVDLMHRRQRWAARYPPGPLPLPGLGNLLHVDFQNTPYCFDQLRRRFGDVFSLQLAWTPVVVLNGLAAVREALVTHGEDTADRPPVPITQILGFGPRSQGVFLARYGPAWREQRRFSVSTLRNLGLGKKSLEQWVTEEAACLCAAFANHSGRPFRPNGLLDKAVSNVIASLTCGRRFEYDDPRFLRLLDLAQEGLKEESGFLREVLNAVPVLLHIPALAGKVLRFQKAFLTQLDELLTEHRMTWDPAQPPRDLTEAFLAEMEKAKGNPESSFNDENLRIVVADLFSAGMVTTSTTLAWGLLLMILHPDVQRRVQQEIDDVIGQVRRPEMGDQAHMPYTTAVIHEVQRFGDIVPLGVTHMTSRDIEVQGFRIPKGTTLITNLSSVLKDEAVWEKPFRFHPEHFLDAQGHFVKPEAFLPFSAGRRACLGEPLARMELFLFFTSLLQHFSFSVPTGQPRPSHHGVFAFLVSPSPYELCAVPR
For orientation: A reporter such as luciferase makes a cellular process visible.

Assay [8] deals with Nuclear receptor subfamily 1 group I member 2 (Homo sapiens) (UniProt O75469). The experiment in a line: Human pregnane X receptor (PXR) small molecule agonists, qHTS assay (AID 1346982). Note: nearly all actives have a fitted effect of over 35% in size. Note: potency is the fitted concentration of half-maximal effect. The gist of the method:
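Stable HepG2 line reporting PXR-mediated CYP3A4 expression via luciferase. Treatment: 24 hr with compounds in DMSO at 37 C. Detection: ONE-Glo luminescence.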

Assay [9] has the same target. In words: CYP3A4 induction through human pregnane X receptor (PXR) by small molecules, qHTS assay (AID 1346984). Note: nearly all actives have a fitted effect of over 40% in size. The gist of the method:
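After 24 h at 37C with compound, DPX-2 cells (HepG2, co-transfected PXR response element and CYP3A4 promoter-luciferase) got 3uM final P450-Glo Luciferin-IPA for 3 h; One-Glo luminescence followed.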

Assay [10] has the same target. The experiment in a line: Human pregnane X receptor (PXR) activation by small molecules, qHTS assay (AID 1346985). Note: nearly all actives have a fitted effect of over 40% in size. Note: potency is the fitted concentration of half-maximal effect. The gist of the method:
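DPX-2 cells (HepG2 co-transfected with a PXR response element and a CYP3A4-promoter luciferase construct) were seeded at 2,000 per well, rested 5 hr at 37C, then exposed to DMSO-dissolved compounds for 24 hr. Activation was read as luciferase luminescence.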

SMILES strings stand for the structures. Values without a mark were called inactive. Records with an inconclusive call do not appear. The source made the active and inactive calls. Calls come from the whole dose curve; as a rule, active = well fitted curve in the direction sought with a large enough effect in the repeat runs; inconclusive = weak or mixed curves; inactive = no such curve, though single readings can be large; an effect the other way counts as inactive or inconclusive.
% is set by controls: 0 for no effect and ±100 for the full control effect.

Nuclear receptor subfamily 1 group I member 2 (Homo sapiens), sequence (O75469 whole entry, looked up): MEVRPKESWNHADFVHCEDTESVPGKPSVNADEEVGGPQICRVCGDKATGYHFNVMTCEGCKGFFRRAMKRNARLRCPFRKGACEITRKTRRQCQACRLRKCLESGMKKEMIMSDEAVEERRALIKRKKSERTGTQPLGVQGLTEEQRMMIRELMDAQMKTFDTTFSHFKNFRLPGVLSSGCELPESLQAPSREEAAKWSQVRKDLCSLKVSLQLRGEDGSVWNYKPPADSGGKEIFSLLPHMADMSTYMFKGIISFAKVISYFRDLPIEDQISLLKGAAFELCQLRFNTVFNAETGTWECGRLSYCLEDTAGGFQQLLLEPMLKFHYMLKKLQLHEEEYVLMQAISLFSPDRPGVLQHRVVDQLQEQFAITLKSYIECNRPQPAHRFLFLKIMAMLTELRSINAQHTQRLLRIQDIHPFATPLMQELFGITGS
Nuclear receptor subfamily 1 group I member 2 (Rattus norvegicus), sequence (Q9R1A7 whole entry, looked up): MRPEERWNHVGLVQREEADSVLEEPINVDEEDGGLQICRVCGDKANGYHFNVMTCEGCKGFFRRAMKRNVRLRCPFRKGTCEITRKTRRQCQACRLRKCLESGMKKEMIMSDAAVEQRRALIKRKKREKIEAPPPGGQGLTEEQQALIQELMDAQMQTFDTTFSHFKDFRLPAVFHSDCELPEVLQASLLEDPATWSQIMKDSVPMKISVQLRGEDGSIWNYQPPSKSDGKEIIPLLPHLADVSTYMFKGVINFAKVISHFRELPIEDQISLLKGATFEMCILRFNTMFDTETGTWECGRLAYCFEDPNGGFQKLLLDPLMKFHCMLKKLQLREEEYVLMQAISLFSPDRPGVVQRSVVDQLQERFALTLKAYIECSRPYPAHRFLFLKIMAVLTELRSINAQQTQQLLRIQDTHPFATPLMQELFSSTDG

Take `CCCCc1ncc(/C=C(\Cc2cccs2)C(=O)O)n1Cc1ccc(C(=O)O)cc1`: the Potency result in assay [1], in [2], in assay [3], in assay [4], in assay [5] and in [7] was “inactive” in each case. In addition, the max activation in [6] is -2.02%.

Consider `O=[N+]([O-])c1cccc(S(=O)(=O)O)c1`, for which the Potency entry in assay [1], in assay [2], in assay [3], in [4] and in assay [5] was “inactive” each time. Also, in [7], the Potency is 7.21 µM (active).

As to `CC(C)CC(=O)C1C(=O)c2ccccc2C1=O`, the Potency result in assay [1], in [2], in assay [4] and in assay [7] was “inactive” throughout. For the same compound, the Potency in assay [3] is 61.1 µM (active).

On to `Nc1cc(C(=O)O)c(O)c(S(=O)(=O)O)c1`, for which the Potency entry in assay [1], in assay [2], in assay [4] and in [5] was “inactive” throughout.

For the compound `CC(C)(O)c1ccc(CNC(=O)c2cccnc2Oc2ccc(F)cc2)cc1`, the Potency entry in [1], in assay [2], in [3], in assay [4], in [5] and in [7] was “inactive” in each case. Further, the Potency in assay [8] is 54.5 µM (active).

For the compound `C=C(C)C(=O)OCCO`, the Potency result in [1], in [2], in assay [3], in assay [4], in assay [5] and in assay [7] was “inactive” each time.

As for `CCC(=O)O[C@]1(C(=O)CCl)[C@@H](C)C[C@H]2[C@@H]3CCC4=CC(=O)C=C[C@]4(C)[C@@]3(F)[C@@H](O)C[C@@]21C`, the Potency entry in assay [1], in assay [2], in assay [3], in [4] and in assay [5] was “inactive” in each case. In addition, the Potency in [7] was 15.5 µM (active).

Take `CN(C)CCCN1c2ccccc2Sc2ccccc21`: the Potency in [1] is 23.7 µM (active). Moreover, the Potency entry in assay [2], in assay [4] and in assay [5] was “inactive” each time.

As to `CN(Cc1ccc(C(C)(C)C)cc1)Cc1cccc2ccccc12`, the Potency entry in assay [1], in [2], in [3], in assay [4] and in assay [5] was “inactive” each time. For the same compound, in assay [7], the Potency was 0.347 µM (active).

Turning to `C1CCCNCCC1`, the Potency result in assay [1], in [2], in assay [3], in assay [4], in assay [5] and in assay [8] was “inactive” each time. In addition, the Potency result in assay [7] is “inactive”.

Regarding `C[C@@H](c1ncncc1F)C(O)(Cn1cncn1)c1ccc(F)cc1F` (some centres undefined), the Potency result in assay [1], in assay [2], in assay [3], in assay [4], in assay [5] and in assay [7] was “inactive” throughout.

Take `O=C1c2ccccc2S(=O)(=O)N1CCCCN1CCN(c2ncccn2)CC1`: the Potency entry in assay [1], in assay [2], in assay [3], in assay [4] and in assay [5] was “inactive” each time. Moreover, the max activation in [6] is 0.873%. Moreover, the Potency in [7] is 1.38 µM (active).

On to `CCCCC1=NC2(CCCC2)C(=O)N1Cc1ccc(-c2ccccc2-c2nn[nH]n2)cc1`, for which the Potency result in assay [1], in assay [2], in assay [4], in assay [8], in assay [9] and in assay [10] was “inactive” throughout. Also, the Potency entry in [7] is “inactive”. In addition, in [3], the Potency is 29.8 µM (active).

As to `OCCN1CCN(CCCN2c3ccccc3C=Cc3ccccc32)CC1`, the Potency is 23.7 µM (active) in assay [1], 6.68 µM (active) in assay [8] and 10 µM (active) in assay [10]. Also, the Potency entry in assay [2], in assay [3] and in [4] was “inactive” throughout.

In the case of `CCOc1ccc(O)cc1`, the Potency entry in [1], in [2], in [3], in assay [4], in assay [5] and in [7] was “inactive” each time.

Regarding `Cc1ccc(C(=O)Oc2ccc(C(O)CNC(C)(C)C)cc2OC(=O)c2ccc(C)cc2)cc1` (centres undefined), the Potency entry in assay [1], in assay [2] and in assay [5] was “inactive” throughout. In addition, the Potency in [3] was 29.8 µM (active).

As to `CC(=O)c1ccc2c(c1)N(CCCN1CCC(CCO)CC1)c1ccccc1S2`, the Potency in assay [1] is 26.6 µM (active); in assay [3], 29.8 µM (active). The Potency result in assay [2], in assay [4] and in [10] was “inactive” throughout.

Regarding `COCCCN1CCC(NC(=O)c2cc(Cl)c(N)c3c2OCC3)CC1`, the Potency result in assay [1], in assay [2], in [3], in assay [4] and in assay [5] was “inactive” in each case. In assay [7], the Potency was 3.89 µM (active).

Take `C=CC(=O)OCCOCCOC(=O)C=C`: the Potency in assay [1] is 54.7 µM (active); in assay [3], 15.4 µM (active); in assay [5], 61.4 µM (active). The Potency entry in [2], in [8] and in assay [7] was “inactive” each time.

With `Cc1nn(C)c(Oc2ccccc2)c1/C=N/OCc1ccc(C(=O)OC(C)(C)C)cc1`, the Potency is 0.0863 µM (active) in assay [1], 0.0154 µM (active) in [3] and 38.6 µM (active) in assay [8]. For the same compound, the Potency entry in assay [2], in assay [4] and in assay [7] was “inactive” throughout.

Turning to `Cc1ccc(N=Nc2c(O)c(C(=O)O)cc3ccccc23)c(S(=O)(=O)O)c1`, the Potency is 23.6 µM (active) in [1], 23.6 µM (active) in assay [3] and 29.7 µM (active) in assay [5]. Besides, the Potency result in assay [2], in assay [4], in [8] and in assay [7] was “inactive” in each case.

`C=CC(=O)OCCOc1ccccc1`: the Potency entry in [1], in [2], in assay [4] and in [5] was “inactive” each time.

Consider `O=C(O)c1ccc(S(=O)(=O)O)cc1C(=O)O`, for which the Potency result in [1], in assay [2], in [3], in assay [4] and in [8] was “inactive” throughout.

Turning to `c1cc(CCCc2ccncc2)ccn1`, the Potency result in assay [1], in assay [2], in assay [3], in assay [4] and in assay [5] was “inactive” in each case. Moreover, the Potency was 61.1 µM (active) in assay [8] and 1.78 µM (active) in assay [7].

Regarding `COc1ccc(C(=O)Nc2nc3ccccc3c(NCc3ccccc3)c2C#N)cc1`, the Potency result in assay [1], in [2], in assay [4] and in [7] was “inactive” each time. The Potency in [3] is 19.3 µM (active); in assay [8] it was 7.7 µM (active).

Take `CN(C)c1ccc(/C=C/c2ccc([N+](=O)[O-])cc2)cc1`: the activity change, negative = cytotoxicity in assay [1] is -0.583% [at 8.39 µM]; in [5], 14.3% [at 8.39 µM]. Further, the caspase activation in assay [2] is 0.696% [at 8.39 µM]. Moreover, in [4], the caspase-3/7 activation was -2.91% [at 8.39 µM].

Consider `CC1=CC=C(C(C)C)CC1`, for which the Potency result in assay [1], in [2], in assay [3], in assay [4], in assay [5] and in [8] was “inactive” throughout. Moreover, the Potency result in assay [7] is “inactive”.

For `Nc1ccc([N+](=O)[O-])c(C(F)(F)F)c1`, the Potency result in assay [1], in assay [2], in assay [4], in [8] and in assay [7] was “inactive” throughout. Also, the Potency in [3] is 29.8 µM (active).
